# Calls of active or inactive are those of the source. The rule behind the calls is not given here.
# Target: Serine/threonine-protein kinase pim-1 (Homo sapiens) (UniProt P11309)
# Experiment: compound-induced PIM1 thermal stabilization – biophysical, human, melting temperature shift (AID 393)
# Conditions: Thermal shift assay, at 10 µM, active compounds read high; protein 2 µM, buffer 10 mM Na Citrate, pH 6.5, NaCl 150 mM unless noted
# Sequence of Serine/threonine-protein kinase pim-1 (Homo sapiens) (P11309 whole entry, looked up): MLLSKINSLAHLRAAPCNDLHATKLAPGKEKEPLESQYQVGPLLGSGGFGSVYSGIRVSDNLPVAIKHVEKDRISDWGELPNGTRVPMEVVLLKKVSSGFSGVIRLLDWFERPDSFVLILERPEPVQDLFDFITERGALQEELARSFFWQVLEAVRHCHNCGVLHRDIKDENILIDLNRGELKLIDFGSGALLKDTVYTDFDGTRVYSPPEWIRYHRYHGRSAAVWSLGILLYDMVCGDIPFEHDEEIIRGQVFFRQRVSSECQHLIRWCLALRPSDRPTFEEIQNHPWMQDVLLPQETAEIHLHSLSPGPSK
row,Compound,Tm shift
1,N#C/C(=C1\Nc2ccccc2S1)c1ccnc(NCCc2cccnc2)n1,10.3 Celsius (active)
2,CCn1cnc2c(Nc3cccc(Cl)c3)nc(N[C@@H]3CCCC[C@@H]3N)nc21,5.8 Celsius (active)
3,Cc1c2ccncc2c(C)c2c1[nH]c1ccccc12,8.6 Celsius (active)
4,O=C1Nc2ccccc2/C1=C\c1cnc[nH]1,"3.92 Celsius [protein 3 µM, buffer 10 mM HEPES] (active)"
5,O=C1NC(=O)c2c1c1c3ccccc3n3c1c1c2c2ccccc2n1[C@@H]1CCC3O1,"12.7 Celsius [protein 2 µM, buffer 10 mM PIPES, pH 6.5, NaCl 150 mM] (active)"

# Reference: PubChem BioAssay AID393 (SGCOxCompounds, 2006)
